The entries come from a sample that favours the strongest signals as a whole.
Assays:
Assay in all cases: glycan array binding signal (z-score within array); higher = stronger binding
Conditions in all cases: glycan notation: IUPAC condensed, linker removed
Gal6P(b1-4)GlcNAc = biological target: Gal6P(b1-4)GlcNAc
How it was run: (§1)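 From the Consortium for Functional Glycomics database, 3228 arrays were curated, keeping only those whose protein sequence was available. Binding is given as a within-array Z-score averaged across arrays sharing a protein sequence and across linkers. Negative Z-scores can be read as non-binding.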

GalNAc(a1-3)Gal = biological target: GalNAc(a1-3)Gal
How it was run: as §1

GalNAc(a1-3)GalNAc = biological target: GalNAc(a1-3)GalNAc
How it was run: as §1

GalNAc(b1-4)GlcNAc = biological target: GalNAc(b1-4)GlcNAc
How it was run: as §1

[1] = biological target: GlcNAc(a1-4)Gal(b1-4)GlcNAc(b1-3)Gal(b1-4)GlcNAc(b1-3)Gal(b1-4)GlcNAc
How it was run: as §1

[2] = biological target: GlcNAc(b1-3)Gal(b1-4)GlcNAc(b1-2)[GlcNAc(b1-3)Gal(b1-4)GlcNAc(b1-6)]Man(a1-6)[GlcNAc(b1-3)Gal(b1-4)GlcNAc(b1-2)Man(a1-3)]Man(b1-4)GlcNAc(b1-4)GlcNAc
How it was run: as §1

[3] = biological target: GlcNAc(b1-3)Gal(b1-4)GlcNAc(b1-3)Gal(b1-4)GlcNAc
How it was run: as §1

[4] = biological target: GlcNAc(b1-3)Gal(b1-4)GlcNAc(b1-3)Gal(b1-4)GlcNAc(b1-3)Gal(b1-4)GlcNAc(b1-2)Man(a1-3)[GlcNAc(b1-3)Gal(b1-4)GlcNAc(b1-3)Gal(b1-4)GlcNAc(b1-3)Gal(b1-4)GlcNAc(b1-2)Man(a1-6)]Man(b1-4)GlcNAc(b1-4)[Fuc(a1-6)]GlcNAc
How it was run: as §1

[5] = biological target: GlcNAc(b1-3)Gal(b1-4)GlcNAc(b1-3)[GlcNAc(b1-3)Gal(b1-4)GlcNAc(b1-3)]GalNAc
How it was run: as §1

[6] = biological target: GlcNAc(b1-3)[GlcNAc(b1-4)][GlcNAc(b1-6)]GlcNAc
How it was run: as §1

[7] = biological target: GlcNAc(b1-3)[GlcNAc(b1-6)]GalNAc
How it was run: as §1

[8] = biological target: GlcNAc(b1-4)GlcNAc(b1-4)GlcNAc
How it was run: as §1

Kdn(a2-3)Gal(b1-3)GlcNAc = biological target: Kdn(a2-3)Gal(b1-3)GlcNAc
How it was run: as §1

[9] = biological target: Man(a1-2)Man(a1-2)Man(a1-3)Man
How it was run: as §1

[10] = biological target: Man(a1-2)Man(a1-2)Man(a1-6)[Man(a1-3)]Man
How it was run: as §1

Man(a1-2)Man(a1-3)Man = biological target: Man(a1-2)Man(a1-3)Man
How it was run: as §1

[11] = biological target: Man(a1-2)Man(a1-3)[Man(a1-2)Man(a1-6)]Man
How it was run: as §1

[12] = biological target: Man(a1-2)Man(a1-3)[Man(a1-2)Man(a1-6)]Man(a1-6)[Man(a1-2)Man(a1-2)Man(a1-3)]Man
How it was run: as §1

[13] = biological target: Man(a1-2)Man(a1-6)[Man(a1-3)]Man(a1-6)[Man(a1-2)Man(a1-2)Man(a1-3)]Man(b1-4)GlcNAc(b1-4)GlcNAc
How it was run: as §1

Man(a1-3)[Man(a1-6)]Man = biological target: Man(a1-3)[Man(a1-6)]Man
How it was run: as §1

[14] = biological target: Man(a1-3)[Man(a1-6)]Man(a1-6)[Man(a1-2)Man(a1-3)]Man(b1-4)GlcNAc(b1-4)GlcNAc
How it was run: as §1

[15] = biological target: Neu5Ac(a2-3)Gal(b1-3)GalNAc(b1-4)Gal(b1-4)Glc
How it was run: as §1

[16] = biological target: Neu5Ac(a2-3)Gal(b1-3)GlcNAc6S
How it was run: as §1

[17] = biological target: Neu5Ac(a2-3)Gal(b1-3)[GlcNAc(b1-6)]GalNAc
How it was run: as §1

[18] = biological target: Neu5Ac(a2-3)Gal(b1-3)[Neu5Ac(a2-6)]GalNAc
How it was run: as §1

[19] = biological target: Neu5Ac(a2-3)Gal(b1-4)GlcNAc(b1-2)Man(a1-3)[GlcNAc(b1-4)][Neu5Ac(a2-3)Gal(b1-4)GlcNAc(b1-2)Man(a1-6)]Man(b1-4)GlcNAc(b1-4)GlcNAc
How it was run: as §1

[20] = biological target: Neu5Ac(a2-3)Gal(b1-4)GlcNAc(b1-3)Gal(b1-3)GlcNAc
How it was run: as §1

[21] = biological target: Neu5Ac(a2-3)Gal(b1-4)GlcNAc(b1-3)Gal(b1-4)GlcNAc(b1-3)Gal(b1-4)GlcNAc(b1-2)Man(a1-3)[Neu5Ac(a2-3)Gal(b1-4)GlcNAc(b1-3)Gal(b1-4)GlcNAc(b1-3)Gal(b1-4)GlcNAc(b1-2)Man(a1-6)]GalNAc
How it was run: as §1

[22] = biological target: Neu5Ac(a2-3)Gal(b1-4)[Fuc(a1-3)]GlcNAc(b1-6)[Gal(b1-3)]GalNAc
How it was run: as §1

[23] = biological target: Neu5Ac(a2-6)Gal(b1-4)GlcNAc(b1-2)Man(a1-3)[Neu5Ac(a2-6)Gal(b1-4)GlcNAc(b1-2)Man(a1-6)]Man(b1-4)GlcNAc(b1-4)[Fuc(a1-6)]GlcNAc
How it was run: as §1

[24] = biological target: Neu5Ac(a2-6)Gal(b1-4)GlcNAc(b1-2)Man(a1-6)Man(b1-4)GlcNAc(b1-4)GlcNAc
How it was run: as §1

[25] = biological target: Neu5Ac(a2-6)Gal(b1-4)GlcNAc(b1-6)GalNAc
How it was run: as §1

B1: Mincle (Bos taurus) (protein)
chain: MNSSTSPASQTERRCFSFQLFSWAIAGTSILLLSACFITRCVVTYSIFQLCDEKKFQPPGDSMELSCYNDGSGSVKNCCPLKWFHFQSSCYLFSPDTMSWRASLKNCSSMGAHLVVINTQEEQEFLYYTKPRKKEFYIGLTDQVTEGQWQWVDGTPFTKSLSFWDAGEPNNLVIVEDCATIRDSSNPRQNWNDVPCFFNMFRVCEMPERKI
- glycan array binding signal (z-score) (Gal6P(b1-4)GlcNAc): -0.035
- glycan array binding signal (z-score) (GalNAc(a1-3)Gal): -1.18
- glycan array binding signal (z-score) (GalNAc(a1-3)GalNAc): 0.166
- glycan array binding signal (z-score) (GalNAc(b1-4)GlcNAc): -0.149
- glycan array binding signal (z-score) [1]: 0.104
- glycan array binding signal (z-score) [2]: 1.42
- glycan array binding signal (z-score) [3]: -0.57
- glycan array binding signal (z-score) [4]: -0.142
- glycan array binding signal (z-score) [5]: 0.084
- glycan array binding signal (z-score) [6]: 5.17
- glycan array binding signal (z-score) [7]: 0.888
- glycan array binding signal (z-score) [8]: -0.899
- glycan array binding signal (z-score) (Kdn(a2-3)Gal(b1-3)GlcNAc): 0.033
- glycan array binding signal (z-score) [9]: 6.56
- glycan array binding signal (z-score) [10]: 4.79
- glycan array binding signal (z-score) (Man(a1-2)Man(a1-3)Man): 3.01
- glycan array binding signal (z-score) [11]: 7.29
- glycan array binding signal (z-score) [12]: 3.54
- glycan array binding signal (z-score) [13]: 0.474
- glycan array binding signal (z-score) (Man(a1-3)[Man(a1-6)]Man): 6.16
- glycan array binding signal (z-score) [14]: 3.43
- glycan array binding signal (z-score) [15]: -1.13
- glycan array binding signal (z-score) [16]: 1.11
- glycan array binding signal (z-score) [17]: -0.595
- glycan array binding signal (z-score) [18]: -0.943
- glycan array binding signal (z-score) [19]: 0.061
- glycan array binding signal (z-score) [20]: 0.02
- glycan array binding signal (z-score) [21]: 4.3
- glycan array binding signal (z-score) [22]: 0.16
- glycan array binding signal (z-score) [23]: 0.527
- glycan array binding signal (z-score) [24]: 0.271
- glycan array binding signal (z-score) [25]: 0.439
